Screening data: PubChem BioAssay, National Center for Advancing Translational Sciences (NCATS)
Shown are actives, neighbours in structure and some others; about 8% of the full set was active somewhere.
HCV inh: HCV inhibition; Huh7.5.1 HCVcc-Cre infection, luciferase reporter, 44 h; Potency, µM (doses to about 41.8 µM), most hits filed as inhibitors; 340,000 compounds, 3.4% hits; AID 651820
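Antiviral activity was scored by luciferase reporter output from cells infected with HCVcc-Cre (~0.5 moi) in presence of compound, 44 h infection period, cells seeded 1,000/well 4 h prior.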
SARS PLpro yeast-1: blocks SARS-CoV papain-like protease in a yeast assay; S. cerevisiae expressing SARS-CoV PLpro, growth rescue; Potency, µM (series often up to 32.9 µM), most hits filed as activators; 330,000 compounds, 0.19% hits; AID 485353; calls by dose curve; further: nearly all actives have a fitted effect of over 55% in size
HCMV inh: blocks human cytomegalovirus replication | AID 1259415 | HFF cells, HCMV-luciferase reporter, 72 h; active compounds read low | 410,000 compounds, 4.5% hits | activity change, negative = inhibition, % at 57.5 µM; in the data active means activity change below about -60%; inconclusive means no clear call, values can overlap the other calls; inactive means above about -39%
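After 16 h attachment at 37C, HFF cells received test compound and HCMV-luciferase (1 PFU/cell); reporter luminescence read 72 h later, data normalized against buffer-only and known inhibitor Salinomycin.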
FMDV antiviral: antivirals against foot and mouth disease virus; FMDV antiviral cell-based qHTS; Potency, µM (highest dose often 57.9 µM), hits mostly inhibitors; 410,000 compounds, 1.2% hits; AID 1159524; calls by dose curve; tested in HEK293T cells; further: read-out not given here; nearly all actives have a fitted effect of over 45% in size
LASV entry inh: blocks Lassa virus binding to or entry into cells; Lassa virus pseudotype entry inhibition, cell reporter; Potency, µM (series often up to 37.9 µM), actives largely listed as inhibitors; 300,000 compounds, 1.2% hits; calls by dose curve; tested in HEK293 cells; further: nearly all actives have a fitted effect of over 50% in size
MARV entry inh: inhibitors of Marburg virus binding or cell entry | Marburg virus pseudotyped entry inhibition, cell reporter | Potency, µM (series often up to 37.8 µM), actives largely listed as inhibitors | 300,000 compounds, 1.8% hits; calls by dose curve; tested in HEK293 cells
SARS PLpro yeast-2: Rescues yeast growth by inhibiting SARS-CoV PLpro; shares compounds with SARS PLpro yeast-1; yeast expressing SARS-CoV PLpro, growth phenotype rescue; calls only; 1,000 compounds, 19% hits; call rule not given here
HeLa G2M arrest: HeLa G2/M cell cycle arrest induction. shares compounds with MARV entry inh. HeLa cell cycle G2/M arrest, Hoechst DNA content imaging. Potency, µM, usual class: inhibitors. 25 compounds, 60% hits
WI-38 cytotox: WI-38 cytotoxicity of perinucleolar compartment inhibitors. shares compounds with MARV entry inh. WI-38 normal lung fibroblasts, ATPLite luminescence ATP viability, 24 h. Potency, µM (titrated, usually from 46.1 µM), hits mostly inhibitors. 120 tested, under 10 active
PNC assembly inh: confirmation of perinucleolar compartment assembly inhibitors; 120 compounds, 50% hits; PC3M PTB-GFP, PNC prevalence imaging, 16 h; Potency, µM (titrated, usually from 46.1 µM), most hits filed as inhibitors; shares compounds with MARV entry inh
PC3M casp3-7: counter-screen for PNC inhibitors: PC3M caspase 3/7 activation | PC3M-GFP caspase 3/7 activation, luminescence, 24 h | shares compounds with MARV entry inh | activity change, positive = activation, % at 46.1 µM | 120 tested, under 10 active
A number is an active result; i = inactive; ? = inconclusive; nt = not tested or not shown. Unless noted, the call rests on the fitted dose curve; in most records, active means well fitted curve in the direction sought with a large enough effect; inconclusive means small, poorly fitted or top-dose-only effect, or another doubt; inactive means no such curve, though single readings can be large; an effect the other way counts as inactive or inconclusive.

SMILES	HCV inh	SARS PLpro yeast-1	HCMV inh	FMDV antiviral	LASV entry inh	MARV entry inh	WI-38 cytotox	PNC assembly inh	PC3M casp3-7	others
CCOc1ccc(-c2cc(C(=O)NCc3ccccc3Cl)c3ccccc3n2)cc1	nt	nt	i	i	i	nt	nt	nt	nt
Cc1cccc(NC2=C/C(=N/S(=O)(=O)c3cccs3)c3ccccc3C2=O)c1	2.82µM	i	i	?	3.16µM	?	?	14.1µM	?
CCCc1cc(C(N)=O)c(NC(=O)c2cc(C)on2)s1	?	i	i	i	i	i	nt	nt	nt
CC(/C=C/c1ccccc1)=N/NC(=O)c1cc([N+](=O)[O-])cc([N+](=O)[O-])c1	i	i	i	i	?	?	i	?	i
Cc1oc(-c2ccccc2Cl)nc1CSCC(=O)N1CCCC1	?	i	-77.6	i	0.651µM	?	i	3.98µM	i
CC(=O)Nc1cccc(C(=O)OCc2ccc(C(=O)Oc3ccc(Cl)cc3)cc2)c1	i	?	i	i	i	i	nt	nt	nt	SARS PLpro yeast-2=i
COc1ccc(NC(=O)c2cc(-c3ccc(F)cc3)no2)cc1OC	nt	nt	i	i	i	nt	nt	nt	nt
Cc1c(C(=O)NCC2COc3ccccc3O2)oc2ccc(S(=O)(=O)N3CC(C)CC(C)C3)cc12 (centres undefined)	?	i	i	nt	i	?	nt	nt	nt
O=C1C2CCCN2C(c2ccc(F)cc2)N1c1ccc(Cl)cc1 (centres undefined)	i	i	-77.1	i	nt	nt	i	15.8µM	i
CCCSc1cc(N2CCN(C)CC2)nc(-c2ccc(OC)cc2)n1	14.1µM	i	i	i	?	?	i	?	i
COCCn1c(SC(C)C(=O)Nc2ncc(Cl)cc2Cl)nc2ccccc21 (centres undefined)	?	i	-69.7	?	1.41µM	2µM	i	12.6µM	i
COc1ccc(/C=C/C(=O)OCC(=O)Nc2ccc(Cl)c(S(=O)(=O)N(C)C)c2)cc1OC	i	i	i	?	i	i	i	i	i
CCCNC1=C(N(C(C)=O)c2cccc(F)c2)C(=O)c2ccccc2C1=O	7.94µM	i	-99.6	28.2µM	?	?	i	?	?
O=S(=O)(Nc1cc(Sc2cccc3cccnc23)c(O)c2ccccc12)c1ccc(F)cc1	11.2µM	i	-100.0	12.6µM	11.2µM	6.51µM	?	?	?
O=C1C(=Cc2cccs2)C(=O)c2ccccc21	i	i	i	i	i	i	i	i	i
CC(C)c1ccc(Nc2cc3c(cn2)cc(-c2ccccc2)n3C)cc1	nt	nt	i	nt	nt	nt	nt	nt	nt
COc1ccc(C)cc1S(=O)(=O)Nc1ccc(F)cc1	i	?	i	i	i	?	nt	nt	nt	SARS PLpro yeast-2=i
O=C(N/N=C/c1cc2c3c(c1O)CCCN3CCC2)c1ccccc1O	3.16µM	2.82µM	-99.9	i	1.3µM	1.46µM	i	?	i	SARS PLpro yeast-2=?
CCCCN(C)Cc1c(C)[nH]c2ccc(OCC)cc2c1=O	i	?	?	i	nt	nt	nt	nt	nt	SARS PLpro yeast-2=i
O=C(Nc1cccnc1)c1cccs1	?	i	?	i	?	?	i	8.91µM	i
O=C1C(=O)c2ccc(-c3ccccc3)cc2-c2ccccc21	4.47µM	i	-99.0	14.1µM	?	5.8µM	?	22.4µM	?
CC(C)OC(=O)n1c(=S)oc2ccccc21	i	i	i	nt	i	?	nt	nt	nt
Nc1ccc2c(c1)C(=O)C(=O)c1ccccc1-2	2.51µM	i	-98.2	5.62µM	?	5.62µM	28.2µM	20µM	i
Cc1ccc(C(O)(C(=O)NNC(=O)CN2CCN(C)CC2)c2ccc(C)cc2)cc1	i	?	?	i	i	?	i	i	i
C(=N\n1cnnc1)/c1ccccn1	i	i	i	i	i	?	nt	nt	nt
SMILES	HCV inh	SARS PLpro yeast-1	HCMV inh	FMDV antiviral	LASV entry inh	MARV entry inh	WI-38 cytotox	PNC assembly inh	PC3M casp3-7	others
CCOc1ccc(-c2ccc(SCC(=O)Nc3nnc(CC)s3)nn2)cc1	?	i	i	i	nt	?	nt	nt	nt
COc1cc(OC)c(NC(=O)N2CCC(CN3CCCC3)CC2)cc1Cl	nt	nt	i	i	i	nt	nt	nt	nt
Cc1cc(OCC(=O)NC(C)(C)C)ccc1Cl	i	?	i	i	?	?	nt	nt	nt	SARS PLpro yeast-2=i
CCN(CC)C(=S)SSC(=S)N(CC)CC	nt	i	i	i	2.91µM	3.55µM	?	?	i
O=C(O)c1cc(C2CC2)nn1-c1ccccc1	i	?	i	i	i	i	nt	nt	nt	SARS PLpro yeast-2=i
Cc1cc(SC(C)C(=O)Nc2ncc(Cl)cc2Cl)nc2ccccc12 (centres undefined)	?	i	i	i	5.8µM	?	i	11.2µM	i
CC1(C)N=C(N)N=C(N)N1c1ccccc1	?	i	i	i	?	?	nt	nt	nt
Cc1c(NC(=O)CSc2nnc3c4ccccc4n(CCc4ccccc4)c3n2)c(=O)n(-c2ccccc2)n1C	?	i	-85.1	?	0.631µM	?	i	8.91µM	i
CCN1C(=O)c2cccc3c(S(=O)(=O)N(C(=O)c4ccncc4)c4ccc(OC)cc4)ccc1c23	?	i	i	i	?	?	i	i	i
CCSCCOC(=O)C1=C(C)NC(=O)NC1c1cc(OC)ccc1OC (centres undefined)	i	?	i	i	i	i	nt	nt	nt	SARS PLpro yeast-2=i
CCC(Sc1nncn2c1cc1occc12)C(=O)Nc1ccc(C)c(Cl)c1 (centres undefined)	nt	nt	?	i	i	nt	nt	nt	nt
CCCCCCCCCCCCCCCCCC(=O)NCC(COP(=O)([O-])OCC[N+](C)(C)C)OCC (centres undefined)	nt	nt	nt	nt	?	20µM	nt	nt	nt	HeLa G2M arrest=?
CCOC(=O)c1c(NC(=O)c2c(-c3ccccc3)noc2C)sc(C)c1-c1ccccc1	7.08µM	i	-102.2	?	?	0.126µM	i	1.58µM	i
NOCC(=O)O	i	?	i	i	i	?	nt	nt	nt	SARS PLpro yeast-2=i
CN1c2ccccc2C(C)(C)C12CC(c1ccc(Cl)c(S(=O)(=O)N3CCCC3)c1)=NO2 (centres undefined)	i	i	nt	nt	i	i	i	3.98µM	i
CC(=O)c1ccc(-n2c(SCC(=O)c3c[nH]c4ccccc34)nc3ccccc3c2=O)cc1	?	i	-88.2	i	nt	i	i	i	i
CC(=O)Nc1ccc(-c2csc(NCc3ccco3)n2)cc1	?	?	i	i	i	?	nt	nt	nt	SARS PLpro yeast-2=i
CC1=CC[C@@H](C)O[C@@]2(C1)C(=O)Nc1cccc(Br)c12	nt	nt	nt	nt	?	i	nt	nt	nt
COc1cc(C)ccc1OCCSc1nc2ccc(NC(C)=O)cc2s1	nt	nt	i	i	i	i	nt	nt	nt
